From PMC7862700, “An all-to-all approach to the identification of sequence-specific readers for epigenetic DNA modifications on cytosine”

Key:
Assay in all cases: DAPPL (digital affinity profiling via proximity ligation, sequencing); 10 mM Tris-HCl pH 7.5, 50 mM NaCl, 1 mM DTT, 4% glycerol, room temperature, 30 min; GST-TFs on glutathione beads, 16-mer random dsDNA library, 0.1% formaldehyde crosslink after washing; high values mean tight binding
[1] = biological target: T1, FEV (Homo sapiens, UniProt Q99581 1-238); conditions: protein: recombinant; tags: N-terminal GST; dsDNA, one strand shown
T1 sequence: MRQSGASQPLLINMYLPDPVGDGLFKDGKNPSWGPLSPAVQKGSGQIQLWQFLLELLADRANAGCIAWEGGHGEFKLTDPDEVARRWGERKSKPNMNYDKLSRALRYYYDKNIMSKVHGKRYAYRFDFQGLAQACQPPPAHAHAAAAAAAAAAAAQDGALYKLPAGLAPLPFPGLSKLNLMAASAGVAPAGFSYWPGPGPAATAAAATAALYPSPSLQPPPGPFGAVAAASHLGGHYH
In short: (§1)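 Each value of binding signal is a hexamer's read frequency for a factor divided by the same hexamer's frequency in the tag-only sample. Barcoded, bead-captured GST fusions of human transcription factors made in yeast were pooled with that sample and incubated with 200 nmole of a random double-stranded 16-mer DNA library in Tris/NaCl/DTT/glycerol buffer at room temperature for 30 min. Washing, 0.1% formaldehyde crosslinking, proximity ligation, PCR and Illumina NextSeq500 sequencing followed.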

[2] = biological target: ETV5 (Homo sapiens, UniProt P41161 1-510); conditions: protein: recombinant; tags: N-terminal GST; dsDNA, one strand shown
In short: as §1

[3] = biological target: HSF1 (Homo sapiens, UniProt Q00613 1-529); conditions: protein: recombinant; tags: N-terminal GST; chain copies: 3; dsDNA, one strand shown
In short: as §1

[4] = biological target: T2, SPIC (Homo sapiens, UniProt Q8N5J4 1-248); conditions: protein: recombinant; tags: N-terminal GST; dsDNA, one strand shown
T2 sequence: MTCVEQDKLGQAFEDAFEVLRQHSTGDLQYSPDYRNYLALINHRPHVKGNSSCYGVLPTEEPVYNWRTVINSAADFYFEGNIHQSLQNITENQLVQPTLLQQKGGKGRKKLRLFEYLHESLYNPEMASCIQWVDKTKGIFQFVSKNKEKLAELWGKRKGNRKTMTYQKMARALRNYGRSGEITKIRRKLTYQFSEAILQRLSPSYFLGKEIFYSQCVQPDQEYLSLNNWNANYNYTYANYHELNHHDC
In short: as §1

[5] = biological target: ELF4 (Homo sapiens, UniProt Q99607 1-663); conditions: protein: recombinant; tags: N-terminal GST; dsDNA, one strand shown
In short: as §1

[6] = biological target: T3, ELK4 (Homo sapiens, UniProt P28324-2 1-405); conditions: protein: recombinant; tags: N-terminal GST; dsDNA, one strand shown
T3 sequence: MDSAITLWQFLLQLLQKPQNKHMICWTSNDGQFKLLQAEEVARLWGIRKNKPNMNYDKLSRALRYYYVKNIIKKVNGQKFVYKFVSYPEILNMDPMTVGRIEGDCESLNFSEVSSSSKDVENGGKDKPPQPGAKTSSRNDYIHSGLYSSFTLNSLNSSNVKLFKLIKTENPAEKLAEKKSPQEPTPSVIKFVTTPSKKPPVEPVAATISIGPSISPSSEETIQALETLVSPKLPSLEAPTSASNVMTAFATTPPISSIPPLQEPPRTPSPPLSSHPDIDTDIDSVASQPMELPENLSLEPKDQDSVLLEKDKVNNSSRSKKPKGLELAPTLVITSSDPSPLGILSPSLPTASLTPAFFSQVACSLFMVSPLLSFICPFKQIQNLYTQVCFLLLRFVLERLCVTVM
In short: as §1

[7] = biological target: T4, ETV2 (Homo sapiens, UniProt O00321 1-342); conditions: protein: recombinant; tags: N-terminal GST; dsDNA, one strand shown
T4 sequence: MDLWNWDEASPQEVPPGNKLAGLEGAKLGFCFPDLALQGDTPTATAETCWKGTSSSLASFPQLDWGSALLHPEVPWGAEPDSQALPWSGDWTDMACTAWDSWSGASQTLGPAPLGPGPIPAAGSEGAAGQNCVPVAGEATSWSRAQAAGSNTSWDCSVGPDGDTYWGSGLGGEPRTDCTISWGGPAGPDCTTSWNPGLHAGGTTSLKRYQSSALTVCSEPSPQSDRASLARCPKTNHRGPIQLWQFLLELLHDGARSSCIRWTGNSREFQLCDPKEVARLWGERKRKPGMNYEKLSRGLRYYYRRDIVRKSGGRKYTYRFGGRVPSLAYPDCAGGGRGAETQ
In short: as §1

[8] = biological target: T5, ELF3 (Homo sapiens, UniProt P78545 1-371); conditions: protein: recombinant; tags: N-terminal GST; dsDNA, one strand shown
T5 sequence: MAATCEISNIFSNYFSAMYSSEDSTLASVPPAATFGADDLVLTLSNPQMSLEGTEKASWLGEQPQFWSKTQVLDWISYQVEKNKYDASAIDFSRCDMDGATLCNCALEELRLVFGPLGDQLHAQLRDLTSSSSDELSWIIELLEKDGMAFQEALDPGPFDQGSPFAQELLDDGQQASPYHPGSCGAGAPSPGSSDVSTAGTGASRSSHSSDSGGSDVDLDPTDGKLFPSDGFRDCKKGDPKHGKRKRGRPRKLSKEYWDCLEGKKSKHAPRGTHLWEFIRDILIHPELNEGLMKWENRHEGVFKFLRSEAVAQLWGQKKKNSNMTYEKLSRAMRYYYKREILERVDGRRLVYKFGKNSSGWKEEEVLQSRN
In short: as §1

[9] = biological target: CRX (Homo sapiens, UniProt O43186 1-299); conditions: protein: recombinant; tags: N-terminal GST; dsDNA, one strand shown
In short: as §1

[10] = biological target: ETV1 (Homo sapiens, UniProt P50549 1-477); conditions: protein: recombinant; tags: N-terminal GST; dsDNA, one strand shown
In short: as §1

[11] = biological target: T6, ERF (Homo sapiens, UniProt P50548 1-548); conditions: protein: recombinant; tags: N-terminal GST; dsDNA, one strand shown
T6 sequence: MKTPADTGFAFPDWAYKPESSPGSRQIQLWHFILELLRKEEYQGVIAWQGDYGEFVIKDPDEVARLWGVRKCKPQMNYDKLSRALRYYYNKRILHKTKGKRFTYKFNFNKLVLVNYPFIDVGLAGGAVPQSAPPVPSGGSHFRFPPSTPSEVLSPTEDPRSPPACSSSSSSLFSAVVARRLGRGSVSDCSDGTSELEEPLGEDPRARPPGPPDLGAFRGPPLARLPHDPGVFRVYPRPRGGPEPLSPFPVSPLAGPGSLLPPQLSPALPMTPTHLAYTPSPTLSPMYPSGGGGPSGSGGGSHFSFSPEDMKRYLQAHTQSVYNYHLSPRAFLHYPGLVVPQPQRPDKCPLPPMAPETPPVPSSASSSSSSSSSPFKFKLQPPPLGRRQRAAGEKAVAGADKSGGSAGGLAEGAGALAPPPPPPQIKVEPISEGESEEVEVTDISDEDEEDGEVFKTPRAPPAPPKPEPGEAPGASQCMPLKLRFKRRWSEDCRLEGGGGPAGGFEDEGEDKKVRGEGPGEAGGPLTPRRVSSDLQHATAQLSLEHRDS
In short: as §1

[12] = biological target: T7, ETV3L (Homo sapiens, UniProt Q6ZN32 1-361); conditions: protein: recombinant; tags: N-terminal GST; dsDNA, one strand shown
T7 sequence: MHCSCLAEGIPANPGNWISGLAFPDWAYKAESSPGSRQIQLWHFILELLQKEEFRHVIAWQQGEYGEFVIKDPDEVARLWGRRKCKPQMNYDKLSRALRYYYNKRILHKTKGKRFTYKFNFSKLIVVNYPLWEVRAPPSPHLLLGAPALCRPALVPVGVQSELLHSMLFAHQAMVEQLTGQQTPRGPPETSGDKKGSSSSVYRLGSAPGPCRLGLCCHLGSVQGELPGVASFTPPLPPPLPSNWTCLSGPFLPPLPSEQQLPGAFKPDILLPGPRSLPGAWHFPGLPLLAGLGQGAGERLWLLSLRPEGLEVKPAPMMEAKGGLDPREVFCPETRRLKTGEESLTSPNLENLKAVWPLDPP
In short: as §1

[13] = biological target: T8, ETS2 (Homo sapiens, UniProt P15036 1-469); conditions: protein: recombinant; tags: N-terminal GST; dsDNA, one strand shown
T8 sequence: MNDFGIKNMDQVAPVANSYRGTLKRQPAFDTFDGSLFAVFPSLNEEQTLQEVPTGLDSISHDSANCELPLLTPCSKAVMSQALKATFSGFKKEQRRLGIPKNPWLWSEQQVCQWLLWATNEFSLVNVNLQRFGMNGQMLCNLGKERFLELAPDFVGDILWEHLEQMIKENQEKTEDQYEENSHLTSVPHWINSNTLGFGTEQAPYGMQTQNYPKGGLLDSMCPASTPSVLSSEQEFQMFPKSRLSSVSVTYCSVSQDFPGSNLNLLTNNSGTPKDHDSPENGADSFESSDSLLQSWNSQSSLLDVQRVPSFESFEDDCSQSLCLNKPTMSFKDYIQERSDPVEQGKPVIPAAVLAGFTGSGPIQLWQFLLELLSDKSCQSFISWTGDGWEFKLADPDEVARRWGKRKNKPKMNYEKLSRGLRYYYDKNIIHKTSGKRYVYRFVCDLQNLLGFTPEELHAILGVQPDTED
In short: as §1

[14] = biological target: T9, SPDEF (Homo sapiens, UniProt O95238 1-335); conditions: protein: recombinant; tags: N-terminal GST; dsDNA, one strand shown
T9 sequence: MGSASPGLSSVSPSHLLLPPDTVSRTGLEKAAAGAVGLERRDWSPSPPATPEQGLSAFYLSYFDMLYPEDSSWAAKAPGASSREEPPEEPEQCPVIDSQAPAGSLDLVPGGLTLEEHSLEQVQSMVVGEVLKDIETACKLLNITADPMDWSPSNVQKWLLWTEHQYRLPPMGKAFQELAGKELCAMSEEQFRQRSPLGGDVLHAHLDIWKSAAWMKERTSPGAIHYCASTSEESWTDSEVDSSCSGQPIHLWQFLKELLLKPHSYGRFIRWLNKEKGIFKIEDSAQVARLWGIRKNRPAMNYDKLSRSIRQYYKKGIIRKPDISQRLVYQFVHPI
In short: as §1

[15] = biological target: T10, ETV7 (Homo sapiens, UniProt Q9Y603 1-341); conditions: protein: recombinant; tags: N-terminal GST; dsDNA, one strand shown
T10 sequence: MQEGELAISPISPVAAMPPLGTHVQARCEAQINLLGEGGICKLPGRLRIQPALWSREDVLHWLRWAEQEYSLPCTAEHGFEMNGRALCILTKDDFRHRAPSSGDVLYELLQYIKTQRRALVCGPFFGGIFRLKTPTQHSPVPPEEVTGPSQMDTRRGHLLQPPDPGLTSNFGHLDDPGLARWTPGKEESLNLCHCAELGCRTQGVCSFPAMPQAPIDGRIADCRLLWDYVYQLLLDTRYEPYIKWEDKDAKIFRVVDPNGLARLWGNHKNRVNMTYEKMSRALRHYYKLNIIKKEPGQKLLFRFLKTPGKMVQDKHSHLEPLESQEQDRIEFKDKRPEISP
In short: as §1

[16] = biological target: T11, ELF5 (Homo sapiens, UniProt Q9UKW6-2 1-255); conditions: protein: recombinant; tags: N-terminal GST; dsDNA, one strand shown
T11 sequence: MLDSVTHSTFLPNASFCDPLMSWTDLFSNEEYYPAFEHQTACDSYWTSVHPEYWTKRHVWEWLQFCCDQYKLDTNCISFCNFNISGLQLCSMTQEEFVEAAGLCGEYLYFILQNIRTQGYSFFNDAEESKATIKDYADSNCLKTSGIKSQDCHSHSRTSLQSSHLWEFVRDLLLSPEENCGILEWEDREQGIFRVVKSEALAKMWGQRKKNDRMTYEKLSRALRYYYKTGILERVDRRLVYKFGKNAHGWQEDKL
In short: as §1

[17] = biological target: T12, ETV3 (Homo sapiens, UniProt P41162-2 1-143); conditions: protein: recombinant; tags: N-terminal GST; dsDNA, one strand shown
T12 sequence: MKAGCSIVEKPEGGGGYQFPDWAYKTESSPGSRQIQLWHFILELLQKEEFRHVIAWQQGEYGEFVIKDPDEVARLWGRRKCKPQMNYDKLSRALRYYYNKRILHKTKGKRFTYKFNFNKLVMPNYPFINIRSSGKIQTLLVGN
In short: as §1

[18] = biological target: ETV6 (Homo sapiens, UniProt P41212 1-452); conditions: protein: recombinant; tags: N-terminal GST; dsDNA, one strand shown
In short: as §1

Chain of ETV6 (P41212 whole entry): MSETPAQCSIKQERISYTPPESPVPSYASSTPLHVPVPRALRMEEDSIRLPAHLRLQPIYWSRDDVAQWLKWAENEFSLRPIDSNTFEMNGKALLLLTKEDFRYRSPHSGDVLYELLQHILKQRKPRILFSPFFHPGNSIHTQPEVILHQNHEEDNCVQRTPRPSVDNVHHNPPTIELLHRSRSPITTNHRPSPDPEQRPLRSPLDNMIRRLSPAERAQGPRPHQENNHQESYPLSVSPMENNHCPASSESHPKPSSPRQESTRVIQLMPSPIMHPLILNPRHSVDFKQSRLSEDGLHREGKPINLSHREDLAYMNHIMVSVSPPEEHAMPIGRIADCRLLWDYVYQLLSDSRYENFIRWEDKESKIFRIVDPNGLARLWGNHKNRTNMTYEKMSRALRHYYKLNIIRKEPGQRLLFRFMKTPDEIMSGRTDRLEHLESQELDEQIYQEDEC
Chain of ETV1 (P50549 whole entry): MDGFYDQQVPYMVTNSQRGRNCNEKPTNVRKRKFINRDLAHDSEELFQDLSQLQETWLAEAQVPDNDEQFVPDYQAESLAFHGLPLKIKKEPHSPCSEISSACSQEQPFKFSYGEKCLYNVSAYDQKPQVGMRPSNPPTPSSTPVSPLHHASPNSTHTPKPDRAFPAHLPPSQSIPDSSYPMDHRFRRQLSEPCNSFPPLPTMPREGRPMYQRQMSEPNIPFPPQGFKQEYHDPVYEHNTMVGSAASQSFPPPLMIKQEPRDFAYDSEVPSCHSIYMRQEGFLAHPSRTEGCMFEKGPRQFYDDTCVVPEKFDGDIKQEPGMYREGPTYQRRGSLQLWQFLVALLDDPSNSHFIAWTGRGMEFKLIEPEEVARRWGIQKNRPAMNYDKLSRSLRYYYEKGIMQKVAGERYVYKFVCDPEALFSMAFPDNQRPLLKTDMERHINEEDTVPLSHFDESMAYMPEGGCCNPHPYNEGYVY
Chain of ELF4 (Q99607 whole entry): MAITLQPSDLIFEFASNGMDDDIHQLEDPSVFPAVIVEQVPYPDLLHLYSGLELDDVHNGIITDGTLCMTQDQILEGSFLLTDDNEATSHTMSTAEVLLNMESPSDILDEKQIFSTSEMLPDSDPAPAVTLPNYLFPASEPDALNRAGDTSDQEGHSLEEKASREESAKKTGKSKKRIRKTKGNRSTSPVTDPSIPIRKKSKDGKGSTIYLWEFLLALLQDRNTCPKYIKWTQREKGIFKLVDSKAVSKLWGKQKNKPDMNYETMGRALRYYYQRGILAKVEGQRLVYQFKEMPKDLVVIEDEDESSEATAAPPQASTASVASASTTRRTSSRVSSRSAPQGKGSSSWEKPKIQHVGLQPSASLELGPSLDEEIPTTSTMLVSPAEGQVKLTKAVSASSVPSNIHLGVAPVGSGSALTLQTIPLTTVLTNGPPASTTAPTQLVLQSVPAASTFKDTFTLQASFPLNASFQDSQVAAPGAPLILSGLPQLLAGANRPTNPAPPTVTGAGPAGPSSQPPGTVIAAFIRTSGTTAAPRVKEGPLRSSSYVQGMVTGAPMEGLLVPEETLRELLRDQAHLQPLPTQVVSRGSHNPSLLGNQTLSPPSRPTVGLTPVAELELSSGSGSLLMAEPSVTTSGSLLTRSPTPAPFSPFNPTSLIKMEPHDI
Chain of ETV5 (P41161 whole entry): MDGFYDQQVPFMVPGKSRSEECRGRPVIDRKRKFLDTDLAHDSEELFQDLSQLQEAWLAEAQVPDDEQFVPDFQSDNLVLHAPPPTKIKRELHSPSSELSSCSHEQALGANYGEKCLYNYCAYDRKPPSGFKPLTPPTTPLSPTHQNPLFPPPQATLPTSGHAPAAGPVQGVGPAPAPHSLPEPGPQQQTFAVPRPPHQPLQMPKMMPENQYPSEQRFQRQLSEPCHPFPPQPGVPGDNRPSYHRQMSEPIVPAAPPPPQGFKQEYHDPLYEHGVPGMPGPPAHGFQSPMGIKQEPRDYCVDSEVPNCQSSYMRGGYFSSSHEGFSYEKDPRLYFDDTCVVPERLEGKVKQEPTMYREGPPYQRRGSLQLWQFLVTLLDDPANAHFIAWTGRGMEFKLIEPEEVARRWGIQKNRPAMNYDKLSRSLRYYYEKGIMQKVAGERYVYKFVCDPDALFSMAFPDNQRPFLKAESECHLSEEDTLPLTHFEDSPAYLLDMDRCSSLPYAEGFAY
Chain of HSF1 (Q00613 whole entry): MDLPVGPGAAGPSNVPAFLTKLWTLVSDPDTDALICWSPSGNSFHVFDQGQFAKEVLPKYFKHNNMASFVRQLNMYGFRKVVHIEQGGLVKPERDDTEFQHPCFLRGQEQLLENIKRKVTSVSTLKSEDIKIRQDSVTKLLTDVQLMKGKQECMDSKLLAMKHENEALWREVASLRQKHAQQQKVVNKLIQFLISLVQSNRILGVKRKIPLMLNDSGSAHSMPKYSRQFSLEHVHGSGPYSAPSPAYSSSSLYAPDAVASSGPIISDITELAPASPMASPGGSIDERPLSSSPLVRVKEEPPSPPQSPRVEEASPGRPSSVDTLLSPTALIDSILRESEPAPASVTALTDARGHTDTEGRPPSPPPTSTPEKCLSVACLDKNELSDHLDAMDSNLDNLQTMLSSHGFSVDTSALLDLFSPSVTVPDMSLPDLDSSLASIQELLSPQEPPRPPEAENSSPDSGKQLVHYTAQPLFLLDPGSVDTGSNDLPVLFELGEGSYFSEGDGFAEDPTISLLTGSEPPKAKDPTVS
Chain of CRX (O43186 whole entry): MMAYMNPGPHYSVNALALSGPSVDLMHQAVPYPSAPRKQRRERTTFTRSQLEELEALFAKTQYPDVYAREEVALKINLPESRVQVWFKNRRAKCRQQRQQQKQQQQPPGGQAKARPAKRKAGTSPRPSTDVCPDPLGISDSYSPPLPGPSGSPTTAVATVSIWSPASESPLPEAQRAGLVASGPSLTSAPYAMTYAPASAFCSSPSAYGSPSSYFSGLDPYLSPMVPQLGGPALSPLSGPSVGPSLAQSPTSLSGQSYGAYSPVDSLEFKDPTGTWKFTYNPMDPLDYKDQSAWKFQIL

For AACAAA, the binding signal [1] was 1.2 fold enrichment (6-mer frequency, TF over GST control), the binding signal [2] was 1.11 fold enrichment (6-mer frequency, TF over GST control) and the binding signal [3] was 1.18 fold enrichment (6-mer frequency, TF over GST control). The binding signal [4] was 1.14 fold enrichment (6-mer frequency, TF over GST control), the binding signal [5] was 1.16 fold enrichment (6-mer frequency, TF over GST control) and the binding signal [6] was 1.17 fold enrichment (6-mer frequency, TF over GST control). The binding signal [7] was 1.26 fold enrichment (6-mer frequency, TF over GST control), the binding signal [8] was 1.21 fold enrichment (6-mer frequency, TF over GST control) and the binding signal [9] was 1.14 fold enrichment (6-mer frequency, TF over GST control). For the same sequence, the binding signal [10] was 1.19 fold enrichment (6-mer frequency, TF over GST control), the binding signal [11] was 1.2 fold enrichment (6-mer frequency, TF over GST control) and the binding signal [12] was 1.14 fold enrichment (6-mer frequency, TF over GST control). For the same sequence, the binding signal [13] was 1.22 fold enrichment (6-mer frequency, TF over GST control), the binding signal [14] was 1.11 fold enrichment (6-mer frequency, TF over GST control) and the binding signal [15] was 1.13 fold enrichment (6-mer frequency, TF over GST control). The binding signal [16] was 1.16 fold enrichment (6-mer frequency, TF over GST control), the binding signal [17] was 1.15 fold enrichment (6-mer frequency, TF over GST control) and the binding signal [18] was 1.18 fold enrichment (6-mer frequency, TF over GST control).
